# PubChem BioAssay (Tox21)
# Records with an inconclusive call do not appear. A call without a number means that no potency is given here. Unmarked numbers belong to inactive results. Active and inactive are the calls of the source. Unless noted, the call rests on the fitted dose curve.
# What was measured:
# [1] = qHTS assay to identify small molecule antagonists of the vitamin D receptor (VDR) signaling pathway - cell viability counter screen (AID 743225; active means well fitted curve in the direction sought with a large enough effect in the repeat runs; an effect the other way counts as inactive or inconclusive; further: nearly all actives have a fitted effect of over 50% in size; further: potency means the concentration at half of the fitted maximal effect)
# Method in brief: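 Cells (VDR-UAS-bla HEK 293T) are plated, rested 4 h at 37C, dosed with compound and 3 nM final 1-alpha,25-dihydroxy vitamin D3, and incubated 16 h. Viability is taken from CellTiter-Glo luminescence in the reporter wells.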
# [2] = qHTS assay to identify small molecule agonists of the NFkB signaling pathway (AID 1159509; active means well fitted curve in the direction sought with a large enough effect in the signal ratio in the repeat runs, not every such curve was filed as active; the % refers to the signal ratio; further: series mostly up to about 61 µM)
# Method in brief: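 NFkB-bla ME-180 cells with a beta-lactamase reporter under an NF-kB response element were plated overnight, treated with compounds in DMSO for 5 hr at 37 C, then loaded with FRET substrate for 1.5 hr at room temperature.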
# [3] = qHTS assay to identify small molecule agonists of the NFkB signaling pathway - cell viability counter screen (AID 1159515); further: nearly all actives have a fitted effect of over 55% in size; further: potency means the concentration at half of the fitted maximal effect
# Method in brief: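 NFkB-bla ME-180 cells, 2,000/well, were plated overnight at 37 C, 5% CO2, then exposed to compounds in DMSO for 5 hr. After the bla FRET read, CellTiter-Glo was added to the same wells; luminescence was read after 30 min at room temperature.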
# [4] = qHTS assay to identify small molecule agonists of the endoplasmic reticulum stress response signaling pathway - cell viability counter screen (AID 1159517); further: series mostly up to about 61 µM; nearly all actives have a fitted effect of over 50% in size
# Method in brief: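 Luminescence readout: CellTiter-Glo, 30 min RT, same wells as the ESRE-bla reporter read. HeLa ESRE-bla, 1,500 cells/well, o/n 37 C; cpd 5 hr 37 C/5% CO2.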
# [5] = target: Nuclear receptor ROR-gamma (Homo sapiens) (UniProt P51449); assay: qHTS assay to identify small molecule antagonists of the retinoid-related orphan receptor gamma (ROR-gamma) signaling pathway (AID 1159521; active means well fitted curve in the direction sought with a large enough effect in the repeat runs; an effect the other way counts as inactive or inconclusive; further: nearly all actives have a fitted effect of over 50% in size; further: potency means the concentration at half of the fitted maximal effect;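 on activity change, negative = inhibition: CHO cells with doxycycline inducible ROR-gamma driving an RORE luciferase reporter; top concentration of the series differs between compounds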)
# Method in brief: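 RORγ antagonism is scored from reduced reporter luminescence in Tet-on CHO cells. Induction used 1 uM final doxycycline hyclate for 16 h at 37 C, following a 2 h compound exposure.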
# [6] = qHTS assay to identify small molecule agonists of the AP-1 signaling pathway - cell viability counter screen (AID 1159525); further: nearly all actives have a fitted effect of over 55% in size; further: potency means the concentration at half of the fitted maximal effect
# Method in brief: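 ME-180 AP-1-bla, 2500 cells/well, Opti-MEM + 0.5% dialyzed FBS; overnight 37 °C; cpd 15-pt titration, 5 h 37 °C; CellTiter-Glo 30 min RT; luminescence read; normalised to TOAB and DMSO controls.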
# [7] = qHTS assay to identify small molecule agonists of the AP-1 signaling pathway (AID 1159526)
# [8] = qHTS assay to identify small molecule antagonists of the retinoid-related orphan receptor gamma (ROR-gamma) signaling pathway - cell viability counter screen (AID 1159520; active means well fitted curve in the direction sought with a large enough effect in the repeat runs; an effect the other way counts as inactive or inconclusive; further: nearly all actives have a fitted effect of over 50% in size; further: potency means the concentration at half of the fitted maximal effect)
# Method in brief: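 Tet-on ROR gamma CHO cells (1,000/well) were plated 4 hr, given compounds in DMSO for 2 hr at 37 C, then induced with 1 uM final doxycycline for 16 hr. Viability was read as ATP by CellTiter-Glo luminescence after 30 min.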
# [9] = target: Retinoic acid receptor RXR-alpha (Homo sapiens) (UniProt P19793); assay: qHTS assay to identify small molecule agonists of the RXR signaling pathway (AID 1159527); further: nearly all actives have a fitted effect of over 35% in size
# Method in brief: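 qHTS of the Tox21 10K library in GeneBLAzer RXR-alpha HEK 293T cells carrying a beta-lactamase reporter […]; 16 hr treatment, 9-cis retinoic acid as agonist control, FRET read-out.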
# [10] = qHTS assay to identify small molecule agonists of the endoplasmic reticulum stress response signaling pathway (AID 1159516; active means well fitted activation curve with a large enough effect in the signal ratio in the repeat runs, not every such curve was filed as active; the % refers to the signal ratio)
# Method in brief: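 CellSensor ESRE-bla HeLa cells, carrying a beta-lactamase reporter driven by the ER stress response element, were plated overnight and exposed to compounds for 5 hr at 37 C. Reporter activity was read as FRET substrate fluorescence after 2 hr at room temperature.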
# Retinoic acid receptor RXR-alpha (Homo sapiens), sequence (P19793 whole entry, looked up): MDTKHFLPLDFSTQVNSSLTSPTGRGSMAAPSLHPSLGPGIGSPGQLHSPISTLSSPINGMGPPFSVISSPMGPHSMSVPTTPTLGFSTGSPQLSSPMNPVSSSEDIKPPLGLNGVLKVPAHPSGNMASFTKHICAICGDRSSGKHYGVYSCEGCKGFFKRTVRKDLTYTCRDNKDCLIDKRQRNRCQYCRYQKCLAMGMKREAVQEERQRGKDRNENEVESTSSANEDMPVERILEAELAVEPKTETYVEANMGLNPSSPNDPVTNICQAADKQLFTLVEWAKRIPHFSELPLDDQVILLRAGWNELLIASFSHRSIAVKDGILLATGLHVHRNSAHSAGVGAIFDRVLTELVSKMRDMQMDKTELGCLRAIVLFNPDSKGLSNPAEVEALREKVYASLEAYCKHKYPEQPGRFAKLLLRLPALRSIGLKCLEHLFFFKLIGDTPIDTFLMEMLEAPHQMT
compound,measurement,setting,value
CC(C)OC(=O)c1ccccc1C(=O)OC(C)C,Potency,[1],inactive
same,outcome,[2],inactive
same,Potency,[3],inactive
same,Potency,[4],inactive
same,Potency,[5],inactive
same,Potency,[6],inactive
same,outcome,[7],inactive
CCCCCCOC(=O)CCCCC,outcome,[2],inactive
same,Potency,[3],inactive
same,Potency,[4],inactive
same,Potency,[8],inactive
same,Potency,[6],inactive
same,outcome,[7],inactive
same,Potency,[9],inactive
CNS(=O)(=O)c1cc(C(=O)N2CCC(CCN3C4CCC3CC(n3c(C)nc5ccccc53)C4)(c3cccc(F)c3)CC2)c(Cl)cc1F (stereo unspecified),Potency,[1],13.8 µM (active)
same,outcome,[2],inactive
same,Potency,[3],38.9 µM (active)
same,Potency,[4],inactive
same,Potency,[8],inactive
same,Potency,[5],7.7 µM (active)
same,Potency,[6],24.5 µM (active)
same,outcome,[7],inactive
Oc1cccc2[nH]ccc12,Potency,[1],inactive
same,outcome,[2],inactive
same,Potency,[3],inactive
same,Potency,[4],inactive
same,Potency,[8],inactive
same,Potency,[5],inactive
same,Potency,[6],inactive
same,outcome,[7],inactive
CC12CC3CC(C)(C1)CC(N)(C3)C2,Potency,[1],inactive
same,outcome,[2],inactive
same,Potency,[3],inactive
same,Potency,[4],inactive
same,Potency,[8],inactive
same,Potency,[6],inactive
same,outcome,[7],inactive
same,Potency,[9],inactive
C1=CCC2CC=CC2C1 (stereo unspecified),Potency,[1],inactive
same,outcome,[2],inactive
same,Potency,[3],inactive
same,Potency,[4],inactive
same,Potency,[8],inactive
same,Potency,[6],inactive
same,outcome,[7],inactive
CC(=O)OCC(C)C,Potency,[1],inactive
same,outcome,[2],inactive
same,Potency,[3],inactive
same,Potency,[4],inactive
same,Potency,[8],inactive
same,Potency,[5],inactive
same,Potency,[6],inactive
same,outcome,[7],inactive
CCO[Si](C)(CCCOCC1CO1)OCC (stereo unspecified),Potency,[1],inactive
same,outcome,[2],inactive
same,Potency,[3],inactive
same,Potency,[4],inactive
same,Potency,[8],inactive
same,Potency,[5],inactive
same,Potency,[6],inactive
same,outcome,[7],inactive
CC(C(=O)O)c1ccc(C(=O)c2cccs2)cc1 (stereo unspecified),Potency,[1],inactive
same,outcome,[2],inactive
same,Potency,[3],inactive
same,Potency,[4],inactive
same,Potency,[8],inactive
same,Potency,[5],inactive
same,Potency,[6],inactive
same,outcome,[7],inactive
O=[N+]([O-])C1(Br)COCOC1,Potency,[1],inactive
same,outcome,[2],inactive
same,Potency,[3],inactive
same,Potency,[4],inactive
same,Potency,[8],24.3 µM (active)
same,Potency,[5],24.3 µM (active)
same,Potency,[6],inactive
same,outcome,[7],inactive
CCCC(=O)OC(=O)CCC,Potency,[1],inactive
same,outcome,[2],inactive
same,Potency,[3],inactive
same,Potency,[4],inactive
same,Potency,[8],inactive
same,Potency,[5],inactive
same,Potency,[6],inactive
same,outcome,[7],inactive
CCCCOC(=O)CCCCC(=O)OCCCC,Potency,[1],inactive
same,outcome,[2],inactive
same,Potency,[3],inactive
same,Potency,[4],inactive
same,Potency,[8],inactive
same,Potency,[5],inactive
same,Potency,[6],inactive
same,outcome,[7],inactive
CC(C)c1ccc(C(=O)N=C(N)N)cc1S(C)(=O)=O,Potency,[1],inactive
same,outcome,[2],inactive
same,Potency,[3],inactive
same,Potency,[4],inactive
same,Potency,[5],inactive
same,Potency,[6],inactive
same,outcome,[7],inactive
CC(C)c1ccc(C#N)cc1,Potency,[1],inactive
same,outcome,[2],inactive
same,Potency,[3],inactive
same,Potency,[4],inactive
same,Potency,[6],inactive
same,outcome,[7],inactive
same,Potency,[9],inactive
CCCc1nc2c(C)cc(-c3nc4ccccc4n3C)cc2n1Cc1ccc(-c2ccccc2C(=O)O)cc1,Potency,[1],inactive
same,outcome,[2],inactive
same,Potency,[3],inactive
same,Potency,[4],inactive
same,Potency,[8],inactive
same,Potency,[5],inactive
same,Potency,[6],inactive
same,outcome,[7],inactive
COc1ccc(-n2nc(C(F)F)cc2-c2ccc(S(C)=O)cc2)cc1 (stereo unspecified),Potency,[1],inactive
same,outcome,[2],inactive
same,Potency,[3],inactive
same,Potency,[4],inactive
same,Potency,[8],inactive
same,Potency,[5],inactive
same,Potency,[6],inactive
same,outcome,[7],inactive
CCN(CC)C(=O)N1CCN(C)CC1,Potency,[1],inactive
same,outcome,[2],inactive
same,Potency,[3],inactive
same,Potency,[4],inactive
same,Potency,[6],inactive
same,outcome,[7],inactive
SCCc1cnccn1,Potency,[1],inactive
same,outcome,[2],inactive
same,Potency,[3],inactive
same,Potency,[4],inactive
same,Potency,[5],inactive
same,Potency,[6],inactive
same,outcome,[7],inactive
same,Potency,[9],inactive
Cc1oc(=O)oc1COC(=O)[C@@H]1N2C(=O)[C@@H](NC(=O)[C@H](N)c3ccccc3)[C@H]2SC1(C)C,Potency,[1],inactive
same,outcome,[2],inactive
same,Potency,[3],inactive
same,Potency,[4],inactive
same,Potency,[8],inactive
same,Potency,[6],inactive
same,outcome,[7],inactive
Cc1ccc(NC(=O)N(C)C)cc1NC(=O)N(C)C,Potency,[1],inactive
same,outcome,[2],inactive
same,Potency,[3],inactive
same,Potency,[4],inactive
same,Potency,[8],inactive
same,Potency,[5],inactive
same,Potency,[6],inactive
same,outcome,[7],inactive
CCC(C)(C)C(=O)O,Potency,[1],inactive
same,Potency,[3],inactive
same,Potency,[10],inactive
same,Potency,[5],inactive
same,Potency,[6],inactive
same,outcome,[7],inactive
CCCCCCCCCCCCCOS(=O)(=O)O,Potency,[3],54.9 µM (active)
same,Potency,[10],inactive
same,Potency,[8],inactive
same,Potency,[9],inactive
c1ccc2sc(SSc3nc4ccccc4s3)nc2c1,Potency,[1],inactive
same,Potency,[3],inactive
same,Potency,[10],inactive
same,"activity, negative = cytotoxicity",[8],-8.11% [at 19 µM]
same,"activity change, negative = inhibition",[5],7.93% [at 19 µM]
same,"viability change, negative = cytotoxic",[6],-2.35% [at 15.8 µM]
same,activation,[7],15.6% [at 15.8 µM]
same,activation,[9],-16% [at 15.8 µM]
CNCc1ccc(NC(=O)c2c[nH]c3c2C(=O)CCC3)cc1,Potency,[1],inactive
same,Potency,[3],inactive
same,Potency,[10],inactive
same,Potency,[8],inactive
same,Potency,[5],inactive
same,Potency,[6],inactive
same,outcome,[7],inactive
same,Potency,[9],inactive
CC(=O)OC(C)C[N+](C)(C)C (stereo unspecified),Potency,[1],inactive
same,Potency,[3],inactive
same,Potency,[10],inactive
same,Potency,[8],inactive
same,Potency,[5],inactive
same,Potency,[6],inactive
same,Potency,[9],inactive
CN1C(CSCC(F)(F)F)Nc2cc(Cl)c(S(N)(=O)=O)cc2S1(=O)=O (stereo unspecified),Potency,[1],inactive
same,Potency,[3],inactive
same,Potency,[10],inactive
same,Potency,[8],inactive
same,Potency,[5],inactive
same,Potency,[6],inactive
same,outcome,[7],inactive
same,Potency,[9],inactive
COc1cc(NCc2ccc3nc(N)nc(N)c3c2C)cc(OC)c1OC,Potency,[3],inactive
same,Potency,[4],inactive
same,Potency,[8],inactive
same,Potency,[5],inactive
same,Potency,[6],inactive
same,outcome,[7],inactive
O=C1[C@@H]2[C@H]3CC[C@H](C3)[C@@H]2C(=O)N1CCCCN1CCN(c2ncccn2)CC1,Potency,[3],inactive
same,Potency,[10],inactive
same,Potency,[8],inactive
same,Potency,[5],inactive
same,Potency,[6],inactive
same,outcome,[7],inactive
same,Potency,[9],inactive
